# “And” between values parts separate entries of the source, which are not always exact repeats. Identical values can stand only once. Results filed as inconclusive are left out. The source made the active and inactive calls. Rule for the calls, unless noted: active = hit-call score of the fitted dose curve at least 0.9, where 1 is the maximum; inactive = score below 0.9.
# What was measured:
# [1] = TOX21_p53_BLA_p2_viability: Viability Assessment in the Tox21 HCT-116 p53 Agonism Beta-lactamase Assay, Phase 2 (AID 2283591; active = hit-call score of the fitted dose curve at least 0.9, where 1 is the maximum;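 note: actives lower the ATP signal meaning cytotoxicity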)
# Outline: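 Cytotoxicity readout: CellTiter-Glo ATP luminescence, 30 min at room temperature, after the beta-lactamase read. Cells were HCT116 exposed 16 h at 37C to compounds pin-transferred at 217-fold dilution from DMSO stocks.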
# [2] = target: Cellular tumor antigen p53 (Homo sapiens) (UniProt P04637); experiment: TOX21_p53_BLA_p2_ratio: Tox21 HCT-116 p53 Agonism Beta-lactamase Assay, Ratio, Phase 2 (AID 2283592; active = hit-call score of the fitted dose curve at least 0.9, where 1 is the maximum)
# Cellular tumor antigen p53 (Homo sapiens), sequence (P04637 whole entry, looked up): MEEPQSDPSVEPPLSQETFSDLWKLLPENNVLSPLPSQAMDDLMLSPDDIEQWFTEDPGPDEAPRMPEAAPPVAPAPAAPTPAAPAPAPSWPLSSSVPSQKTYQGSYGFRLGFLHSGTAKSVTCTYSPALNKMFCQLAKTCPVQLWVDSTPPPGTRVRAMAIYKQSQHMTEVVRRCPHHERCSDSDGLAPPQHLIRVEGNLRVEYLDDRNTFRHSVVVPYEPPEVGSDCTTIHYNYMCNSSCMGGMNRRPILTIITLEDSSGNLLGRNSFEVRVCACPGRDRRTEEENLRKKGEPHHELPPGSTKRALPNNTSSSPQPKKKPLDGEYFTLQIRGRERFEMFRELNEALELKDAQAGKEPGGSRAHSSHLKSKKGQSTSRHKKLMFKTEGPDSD
# Outline: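 Readout: blue/green (460/530 nm) FRET emission ratio after 2 h CCF4-AM loading at room temperature, excitation 405 nm. HCT116 p53 bla cells, 16 h compound exposure at 37C, 5% CO2; agonist direction fitted against DMSO baseline.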
# [3] = TOX21_p53_BLA_p3_viability: Viability Assessment in the Tox21 HCT-116 p53 Agonism Beta-lactamase Assay, Phase 3 (AID 2283593; active = hit-call score of the fitted dose curve at least 0.9, where 1 is the maximum;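 note: cells exposed to compound for 16 h before reading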)
# Outline: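 Cellular ATP was quantified by CellTiter-Glo luminescence, read after 30 min at room temperature. Beforehand, HCT116 cells (4000/well) received compound 5 h post-seeding, 217-fold diluted from DMSO, then incubated 16 h at 37C.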
# [4] = target: Cellular tumor antigen p53 (Homo sapiens) (UniProt P04637); experiment: TOX21_p53_BLA_p3_ratio: Tox21 HCT-116 p53 Agonism Beta-lactamase Assay, Ratio, Phase 3 (AID 2283596; active = hit-call score of the fitted dose curve at least 0.9, where 1 is the maximum)
# Outline: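 Cells were seeded at 4000/well, rested 5 h at 37C, then dosed with DMSO compound solutions (217-fold dilution) for 16 h. CCF4-AM substrate was loaded for 2 h at room temperature, and the 460/530 nm emission ratio was fitted for gain of signal versus DMSO.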
# [5] = TOX21_p53_BLA_p4_viability: Viability Assessment in the Tox21 HCT-116 p53 Agonism Beta-lactamase Assay, Phase 4 (AID 2283597; active = hit-call score of the fitted dose curve at least 0.9, where 1 is the maximum;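 note: hits lower the luminescence signal meaning cytotoxicity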)
# Outline: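 ATP content by CellTiter-Glo luminescence, 30 min RT, read after the beta-lactamase ratio step. Cells: HCT116, 4000/well, compound added after 5 h, exposure 16 h at 37C. Signal loss = reduced viability.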
# [6] = target: Cellular tumor antigen p53 (Homo sapiens) (UniProt P04637); experiment: TOX21_p53_BLA_p5_ratio: Tox21 HCT-116 p53 Agonism Beta-lactamase Assay, Ratio, Phase 5 (AID 2283599; active = hit-call score of the fitted dose curve at least 0.9, where 1 is the maximum)
# Outline: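 Beta-lactamase reporter ratio (blue 460 nm over green 530 nm, 405 nm excitation) after 2 h CCF4-AM loading, in HCT-116 cells exposed 16 h at 37 C to compounds pinned at 217-fold dilution. Increases relative to DMSO baseline scored.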
# [7] = TOX21_p53_BLA_p5_viability: Viability Assessment in the Tox21 HCT-116 p53 Agonism Beta-lactamase Assay, Phase 5 (AID 2283600; active = hit-call score of the fitted dose curve at least 0.9, where 1 is the maximum)
# Outline: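 ATP luminescence (CellTiter-Glo, 30 min, RT) served as the viability read-out, with loss of signal indicating cytotoxicity. Compounds in DMSO were pinned at a 217-fold dilution onto 4000 cells/well and incubated 16 h, 37C.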
# [8] = target: Cellular tumor antigen p53 (Homo sapiens) (UniProt P04637); experiment: TOX21_p53_BLA_p4_ratio: Tox21 HCT-116 p53 Agonism Beta-lactamase Assay, Ratio, Phase 4 (AID 2283601; active = hit-call score of the fitted dose curve at least 0.9, where 1 is the maximum)
# Outline: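 Signal is the blue/green (460nm/530nm) ratio of cleaved versus uncleaved CCF4-AM substrate, read after 2 h substrate loading. Cells were HCT116 carrying the p53-responsive beta-lactamase reporter, dosed 16 h at 37C, 5% CO2; CellTiter-Glo measured in parallel.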
# [9] = CCTE_Shafer_MEA_acute_spike_number: CCTE's Neural Acute Assay for Total Number of Spikes, Shafer Lab (AID 2284008);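 note: curve fitted for decrease in spike count so AC50 reflects inhibitors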
# Outline: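 Rat cortical cultures, DIV 13/15, 37 C. 40 min baseline rec, cpd 0.03-40 uM, 40 min post-dose rec. Band-pass 300-5000 Hz, spike threshold 8x rms; % change in spike count per well, DMSO neg ctrl, loss-of-signal fit.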
# [10] = CCTE_Shafer_MEA_acute_firing_rate_mean: CCTE's Neural Acute Assay for Mean Firing Rate, Shafer Lab (AID 2284009);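 note: analyzed for loss of signal so actives lower firing rate relative to DMSO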
# Outline: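 Primary rat cortical neurons on 16-electrode MEA wells were exposed on DIV 13 or 15 to compound (0.03-40 uM). Spike counts per recording time, averaged over electrodes, were compared between 40-min baseline and 40-min post-exposure recordings as percent change.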
# [11] = CCTE_Shafer_MEA_acute_burst_number: CCTE's Neural Acute Assay for Single-Electrode Bursts, Shafer Lab (AID 2284013)
# Outline: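 Primary rat cortical neurons on 16-electrode MEA wells, DIV 13 or 15, exposed to compound (0.03-40 uM; ≥3 wells); 40-min recordings at 37 C before and after treatment. Burst count expressed as percent change from baseline, DMSO as negative control.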
# [12] = CCTE_Shafer_MEA_acute_burst_duration_mean: CCTE's Neural Acute Assay for Mean Burst Duration, Shafer Lab (AID 2284014);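 note: hits are decreases in mean burst duration relative to DMSO controls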
# Outline: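 Mean burst duration was compared between a 40 min baseline and a 40 min recording in the presence of compound (0.03-40 uM, 37 C), giving percent change per well. Cultures were rat cortical neurons at DIV 13 or 15; wells needed ≥10 active electrodes.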
# [13] = CCTE_Shafer_MEA_acute_per_burst_spike_number_mean: CCTE's Neural Acute Assay for Average Number of Spikes Per Burst, Shafer Lab (AID 2284015);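 note: hits are decreases in mean spikes per burst versus baseline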
# Outline: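 Percent change in mean spikes per single-electrode burst is compared between a 40 min baseline and a 40 min recording with compound (0.03-40 uM). Cultures were rat cortical neurons on MEA plates at DIV 13 or 15, recorded at 37 C, with DMSO as the negative control.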
# [14] = CCTE_Shafer_MEA_acute_interburst_interval_mean: CCTE's Neural Acute Assay for Mean Interburst Interval, Shafer Lab (AID 2284016);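 note: percent change of mean interburst interval versus each well's own pre-dose baseline; curves fitted for decrease in interburst interval relative to DMSO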
# Outline: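 Percent change in mean single-electrode interburst interval was calculated per well from 40 min recordings before and after compound (0.03-40 uM). Recordings were made at 37 C on rat cortical cultures at DIV 13 or 15, with spikes detected at 8x rms threshold.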
# [15] = CCTE_Shafer_MEA_acute_burst_percentage_mean: CCTE's Neural Acute Assay for Percentage of Spikes in a Burst, Shafer Lab (AID 2284017);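 note: curve fitted for loss of signal so potency reflects decreased burst percentage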
# Outline: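 Well-level mean burst percentage from a 40-min recording after compound (0.03-40 uM) expressed as percent change from a 40-min baseline at 37C. Cultures: primary rat cortical neurons on MEA, dosed on DIV 13 or 15; fitted downward relative to DMSO.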
# [16] = CCTE_Shafer_MEA_acute_burst_percentage_std: CCTE's Neural Acute Assay for Standard Deviation of Burst Percentage, Shafer Lab (AID 2284018);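 note: fitted in the negative direction so actives lower burst percentage SD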
# Outline: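 Value is percent change from baseline in the across-electrode SD of spikes-in-bursts percentage, wells with >/= 10 active electrodes. Acute 40-min exposure to 0.03-40 uM on DIV 13 or 15 rat cortical cultures, recorded at 37 C after 40-min baseline.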
# [17] = CCTE_Shafer_MEA_acute_per_network_burst_spike_number_mean: CCTE's Neural Acute Assay for Average Number of Spikes in a Network Burst, Shafer Lab (AID 2284019)
# Outline: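 Percent change from baseline in mean spikes per network burst, spikes detected at 8x rms noise. Each compound at 0.03-40 uM in at least three wells of rat cortical cultures, recorded 40 min before and 40 min during exposure.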
# [18] = CCTE_Shafer_MEA_acute_per_network_burst_spike_number_std: CCTE's Neural Acute Assay for Standard Deviation of Number of Spikes in a Network Burst, Shafer Lab (AID 2284020);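 note: fitted for decrease in spike-number SD versus DMSO so actives lower it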
# Outline: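 Endpoint: percent change from 40 min baseline in standard deviation of spikes per network burst, after 40 min compound exposure (0.03-40 uM, 37 C). Cortical rat neurons on MEA at DIV 13 or 15; spikes detected at 8x rms noise, 300-5000 Hz band-pass.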
# [19] = CCTE_Shafer_MEA_acute_per_network_burst_electrodes_number_mean: CCTE's Neural Acute Assay for Mean Number of Electrodes in a Network Burst, Shafer Lab (AID 2284021);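 note: curves fitted for decreases only so hits reduce electrodes per burst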
# Outline: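 Readout: % change in mean electrodes active per network burst, post- vs pre-treatment, each well. Spikes detected at 8x rms noise after 300-5000 Hz band-pass; rat cortical cultures, DIV 13/15, compounds 0.03-40 uM, DMSO baseline.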
# [20] = CCTE_Shafer_MEA_acute_network_burst_percentage: CCTE's Neural Acute Assay for Percentage of Network Bursts, Shafer Lab (AID 2284022);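 note: rat primary cortical neuron networks on multiwell MEA recorded 40 min; curves fitted for loss so actives lower network burst percentage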
# Outline: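 Rat cortical cultures, DIV 13/15; 20 min equilibration, 40 min baseline, compound 0.03-40 uM, 40 min recording, 37 C. Spikes: 300-5000 Hz band-pass, threshold 8x rms noise. Readout: % change in network-burst spike fraction; loss direction vs DMSO.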
# [21] = CCTE_Shafer_MEA_acute_cross_correlation_area: CCTE's Neural Acute Assay for Area of Cross Correlation, Shafer Lab (AID 2284024);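 note: rat primary cortical neuron networks on 48-well MEA at DIV 13 or 15 with 40 min exposure; area under pooled inter-electrode spike cross-correlation near zero lag as percent change from own baseline; curves fitted for loss of cross-correlation area so actives lower synchrony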
# Outline: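 Rat cortical cultures, DIV 13/15, MEA; spikes detected at 8x rms noise (300-5000 Hz band-pass). Compound 0.03-40 uM, ≥3 wells each. Readout: % change in pooled inter-electrode cross-correlation area vs own baseline; DMSO negative control.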
# [22] = CCTE_Shafer_MEA_acute_synchrony_index: CCTE's Neural Acute Assay for Synchrony, Shafer Lab (AID 2284027);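 note: network synchrony index of spontaneous spiking in primary rat cortical neurons on MEAs; fitted for loss of signal so actives lower synchrony relative to DMSO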
# Outline: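 Rat cortical cultures, DIV 13/15; spikes detected at 8x rms noise, 300-5000 Hz band-pass. Compound 0.03-40 uM, ≥3 wells; 40-min pre- and post-exposure recordings, 37 C. Readout: % change in synchrony index; loss-of-signal fit vs DMSO.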
# [23] = CCTE_Shafer_MEA_dev_firing_rate_mean: CCTE's Neural Network Formation Assay for Mean Firing Rate, Shafer Lab (AID 2284031);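 note: curve fitted for loss of firing so AC50 reflects decreased mean firing rate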
# Outline: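 Read-out: spike count/recording length, averaged over active electrodes, then AUC across days 5, 7, 9, 12. Rat cortical cultures on MEA; continuous 12-day exposure, media and treatment renewed DIV 5, 9; DMSO baseline.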
# [24] = CCTE_Shafer_MEA_dev_per_burst_spike_percent: CCTE's Neural Network Formation Assay for Percent of Spikes in a Burst, Shafer Lab (AID 2284032);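 note: fitted as a decrease in burst spike percentage below DMSO baseline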
# Outline: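 Value is trapezoidal AUC over recordings on days 5, 7, 9 and 12 of the well-mean fraction of spikes falling in single-electrode bursts; rat cortical cultures exposed continuously from plating, treatment renewed DIV 5 and 9, fitted downward against DMSO.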
# [25] = CCTE_Shafer_MEA_dev_active_electrodes_number: CCTE's Neural Network Formation Assay for Number of Active Electrodes, Shafer Lab (AID 2284040; active = hit-call score of the fitted dose curve at least 0.9, where 1 is the maximum;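 note: potency for loss of active electrodes versus DMSO so lower counts are hits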)
# Outline: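 Developing rat cortical networks on MEAs, exposed DIV 0–12. Value is the AUC of active-electrode counts (≥5 spikes/min) from days 5, 7, 9, 12, relative to DMSO.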
# [26] = CCTE_Shafer_MEA_dev_burst_rate: CCTE's Neural Network Formation Assay for Burst Rate, Shafer Lab (AID 2284042);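 note: potency for loss of burst rate below DMSO control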
# Outline: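 Exposure ran continuously over 12 days of network development in rat cortical cultures, with compound refreshed during full media changes on DIV 5 and 9. Single-electrode bursts per recording time, well-mean over active electrodes, trapezoidal AUC across days 5–12, fitted downward relative to DMSO.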
# [27] = CCTE_Shafer_MEA_dev_bursting_electrodes_number: CCTE's Neural Network Formation Assay for Number of Bursting Electrodes, Shafer Lab (AID 2284043; active = hit-call score of the fitted dose curve at least 0.9, where 1 is the maximum;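 note: potency is for loss of bursting electrodes relative to DMSO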)
# Outline: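 Number of electrodes reaching ≥1 burst every 2 min was recorded at DIV 5, 7, 9 and 12 and collapsed as trapezoidal area under the curve. Cultures were rat cortical neurons on MEA plates, dosed continuously from plating with medium and treatment refreshed on DIV 5 and 9.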
smiles,measurement,setting,value
CN(C)C(=O)C(CCN1CCC(O)(c2ccc(Cl)cc2)CC1)(c1ccccc1)c1ccccc1,outcome,[1],inactive
same,outcome,[2],inactive
same,outcome,[3],inactive
same,outcome,[4],inactive
same,AC50,[5],26600 nM (active)
same,outcome,[6],inactive
same,outcome,[7],inactive
same,outcome,[8],inactive
same,AC50,[9],291 nM (active)
same,AC50,[10],291 nM (active)
same,AC50,[11],283 nM (active)
same,AC50,[12],147 nM (active)
same,AC50,[13],165 nM (active)
same,outcome,[14],inactive
same,AC50,[15],2270 nM (active)
same,AC50,[16],68 nM (active)
same,outcome,[17],inactive
same,outcome,[18],inactive
same,outcome,[19],inactive
same,outcome,[20],inactive
same,outcome,[21],inactive
same,AC50,[22],2290 nM (active)
same,AC50,[23],63.2 nM (active) and 101 nM (active) and 190 nM (active)
same,AC50,[24],514 nM (active) and 244 nM (active) and 1.49 µM (active)
same,AC50,[25],385 nM (active) and 196 nM (active) and 1.21 µM (active)
same,AC50,[26],41.8 nM (active) and 92.4 nM (active) and 335 nM (active)
same,AC50,[27],117 nM (active) and 63.8 nM (active) and 1.19 µM (active)
